Measured values published in the supplement of paper PMC3334620.
Over roughly 33,000 sequences, “E-score (-0.5 to 0.5)” has its median near -0.032; the highest 2% begin near 0.36. This excerpt belongs to a sample that is enriched for the highest values.

Each sequence was assayed against T1, Sko1 (UniProt Q02100) (assay: PBM E-score (8-mer binding enrichment) (E-score (-0.5 to 0.5)); higher = stronger / more preferred TF binding). Conditions: protein concentration: 200 nM; construct: GST-full length.
T1 sequence: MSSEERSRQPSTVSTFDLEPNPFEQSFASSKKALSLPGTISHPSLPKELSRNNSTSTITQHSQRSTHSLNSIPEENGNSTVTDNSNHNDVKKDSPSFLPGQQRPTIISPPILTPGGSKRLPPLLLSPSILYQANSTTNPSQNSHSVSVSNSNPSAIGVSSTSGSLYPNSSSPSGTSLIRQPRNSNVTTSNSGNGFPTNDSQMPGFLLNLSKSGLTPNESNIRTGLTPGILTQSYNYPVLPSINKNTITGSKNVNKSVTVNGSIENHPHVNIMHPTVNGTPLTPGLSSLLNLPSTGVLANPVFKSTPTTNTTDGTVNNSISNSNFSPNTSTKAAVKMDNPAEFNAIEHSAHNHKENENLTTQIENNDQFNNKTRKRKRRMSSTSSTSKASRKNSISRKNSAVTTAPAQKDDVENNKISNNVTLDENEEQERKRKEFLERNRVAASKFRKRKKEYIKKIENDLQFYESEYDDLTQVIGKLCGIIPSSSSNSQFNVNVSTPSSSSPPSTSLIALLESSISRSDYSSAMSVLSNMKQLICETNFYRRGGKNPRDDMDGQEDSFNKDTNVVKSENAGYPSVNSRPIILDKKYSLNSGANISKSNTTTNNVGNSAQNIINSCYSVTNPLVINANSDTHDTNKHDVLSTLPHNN
Procedure, shortened: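 E-scores (a modified Wilcoxon-Mann-Whitney statistic) were assigned by the Universal PBM Analysis Suite to every ungapped eight-base word pooled with its reverse complement. The input came from universal all-10-mer Agilent arrays made double-stranded by primer extension and probed with GST-tagged yeast transcription factors at about 100-200 nM. Fluorescent anti-GST detected bound protein, and masliner normalised the scans.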

Row | Sequence | PBM E-score
1 | GACCTGGC | -0.297
2 | ACAGTCCG | -0.182
3 | GAGAAACC | -0.146
4 | GGGACATA | -0.139
5 | AACGTACA | 0.303
6 | ACACACGG | -0.0648
7 | CTGACGGC | -0.167
8 | CGTCAATA | 0.359
9 | ACCCGAGC | -0.224
10 | GGGATAGA | -0.0751
11 | GACGTCTA | 0.358
12 | ATTTCTTG | 0.164
13 | CCGTAAGA | -0.0187
14 | AACACGGC | -0.255
15 | GTCGTATA | 0.269
16 | CATAATAC | 0.3
17 | CACGTCTG | 0.23
18 | AGTCGTCA | 0.37
19 | CCCTAGGC | -0.269
20 | AAGATTAG | 0.062
21 | CGTCGCCA | 0.0172
22 | CATTACAC | 0.198

Row | Sequence | PBM E-score
23 | ATGACTCC | -0.00531
24 | GTATGCAA | 0.177
25 | CAACTTAC | 0.0405
26 | ACTCGTCC | 0.0764
27 | ACGTGGGC | 0.347
28 | AGGACGCC | -0.21
29 | ACATTGAA | 0.166
30 | CCCCAGCA | -0.157
31 | CGTTTTGC | 0.177
32 | GCGACGCC | -0.0621
33 | GACGCAAA | 0.347
34 | ACTTTTGC | 0.185
35 | GGGGTAGA | -0.0788
36 | ATAGGTGC | -0.114
37 | ATCGTCGC | 0.0155
38 | AGCTCAAA | 0.0839
39 | AAGCACGG | -0.00706
40 | CTGTTCGA | -0.13
41 | ATGCGTAC | 0.291
42 | GGCTTCCA | -0.218
43 | CGGTGACA | -0.0125
44 | AATGCCTA | -0.0242

Row | Sequence | PBM E-score
45 | TGGTGCAA | -0.0842
46 | AATGTCGA | 0.217
47 | ATCACTGG | 0.0306
48 | AGATTACG | 0.459
49 | ACCTGGCT | -0.232
50 | CCGCCCTC | -0.23
51 | CCCACGTA | 0.39
52 | ACGTAGCC | 0.388
53 | CCTACGCC | -0.0487
54 | CGAAAAGA | 0.163
55 | ACTAGAGA | -0.0523
56 | GCGCCATA | 0.0343
57 | CATTGACG | 0.412
58 | CCACCTGA | -0.0745
59 | ACGTTACA | 0.359
60 | ATAACGAC | 0.241
61 | GGGTCATA | -0.0307
62 | GCAACGTA | 0.399
63 | CTAACGTA | 0.374
64 | ACGCTCAA | 0.0466
65 | TATTACCA | 0.227
66 | AGTAATCC | 0.0657

Row | Sequence | PBM E-score
67 | AAGTGTCG | 0.00605
68 | ACCACGTG | 0.362
69 | AGAGATGG | -0.0345
70 | CCACCGAA | -0.00284
71 | GTACGGAC | -0.0428
72 | AGTAGTAC | 0.173
73 | ACGTCGAC | 0.385
74 | TCGCGTAA | 0.393
75 | ACGTACTG | 0.412
76 | ATCGTCAT | 0.469
77 | CACTTACG | 0.382
78 | CAAGTACG | 0.135
79 | ACGACGGG | 0.0518
80 | AAGATGCT | -0.0361
81 | CTCACGCA | 0.28
82 | GCTATACC | -0.171
83 | CCGTACTA | 0.00949
84 | GCTCGACA | -0.181
85 | ACCTAACT | 0.0945
86 | AACGCAAT | 0.38
87 | GTTACGAA | 0.378
88 | ACGTAGGC | 0.425

Row | Sequence | PBM E-score
89 | GGAACTAA | -0.0195
90 | CCTACTAA | -0.18
91 | CTCGTAAA | 0.139
92 | ACCTACGG | -0.217
93 | CGTAACCA | 0.389
94 | ACAGGAGT | -0.0316
95 | ATGCCGTG | -0.111
96 | CGACGTAA | 0.472
97 | CCACGTAA | 0.456
98 | CGTAGAGC | 0.116
99 | ACTACGTA | 0.484
100 | GAGACGGA | -0.0605
101 | ACTCTTCC | -0.0697
102 | CTAACCAG | -0.0782
103 | ATCTTGGC | -0.119
104 | ATACGTGG | 0.429
105 | CAAAAAAA | 0.187
106 | CACACATA | 0.0532
107 | AAACAGCT | -0.0726
108 | GCGTAACC | 0.328
109 | ACGTAAAG | 0.461
110 | ATCGTAAC | 0.241
